Experimental findings from ChEMBL document CHEMBL2218924, “A broad activity screen in support of a chemogenomic map for kinase signalling research and drug discovery” (Biochem J, 2013) are described below.

The target of assay [1] is T1, Muscle, skeletal receptor tyrosine-protein kinase (Homo sapiens) (UniProt O15146).
T1 sequence (whole entry): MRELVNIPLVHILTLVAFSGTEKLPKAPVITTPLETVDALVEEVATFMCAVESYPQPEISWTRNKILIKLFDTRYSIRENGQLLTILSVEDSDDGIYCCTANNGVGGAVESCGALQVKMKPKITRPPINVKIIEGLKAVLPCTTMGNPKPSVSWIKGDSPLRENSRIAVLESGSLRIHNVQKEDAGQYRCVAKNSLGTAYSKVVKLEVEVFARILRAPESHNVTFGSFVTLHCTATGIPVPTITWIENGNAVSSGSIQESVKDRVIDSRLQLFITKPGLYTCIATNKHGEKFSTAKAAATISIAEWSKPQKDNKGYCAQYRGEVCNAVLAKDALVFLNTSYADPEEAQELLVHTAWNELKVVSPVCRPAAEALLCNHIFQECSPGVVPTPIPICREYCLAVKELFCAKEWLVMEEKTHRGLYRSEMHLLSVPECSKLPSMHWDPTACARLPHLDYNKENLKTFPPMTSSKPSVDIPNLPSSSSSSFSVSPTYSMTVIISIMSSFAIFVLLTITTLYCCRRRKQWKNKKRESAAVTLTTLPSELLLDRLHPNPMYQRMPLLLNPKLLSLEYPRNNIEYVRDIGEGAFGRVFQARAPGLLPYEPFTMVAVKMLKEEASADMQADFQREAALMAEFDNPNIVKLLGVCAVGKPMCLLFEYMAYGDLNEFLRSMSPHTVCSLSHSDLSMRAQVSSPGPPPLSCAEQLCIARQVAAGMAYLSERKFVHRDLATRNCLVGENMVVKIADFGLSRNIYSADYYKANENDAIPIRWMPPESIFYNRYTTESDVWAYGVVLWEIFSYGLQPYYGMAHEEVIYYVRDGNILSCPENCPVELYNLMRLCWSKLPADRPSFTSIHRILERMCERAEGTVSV
To be noted: at 1 µM.

Assay [2] addresses T1, Muscle, skeletal receptor tyrosine-protein kinase (Homo sapiens). As to conditions: at 10 µM.
Assay [3] has as its target T2, Serine/threonine-protein kinase Nek11 (Homo sapiens) (UniProt Q8NG66).
T2 sequence (whole entry): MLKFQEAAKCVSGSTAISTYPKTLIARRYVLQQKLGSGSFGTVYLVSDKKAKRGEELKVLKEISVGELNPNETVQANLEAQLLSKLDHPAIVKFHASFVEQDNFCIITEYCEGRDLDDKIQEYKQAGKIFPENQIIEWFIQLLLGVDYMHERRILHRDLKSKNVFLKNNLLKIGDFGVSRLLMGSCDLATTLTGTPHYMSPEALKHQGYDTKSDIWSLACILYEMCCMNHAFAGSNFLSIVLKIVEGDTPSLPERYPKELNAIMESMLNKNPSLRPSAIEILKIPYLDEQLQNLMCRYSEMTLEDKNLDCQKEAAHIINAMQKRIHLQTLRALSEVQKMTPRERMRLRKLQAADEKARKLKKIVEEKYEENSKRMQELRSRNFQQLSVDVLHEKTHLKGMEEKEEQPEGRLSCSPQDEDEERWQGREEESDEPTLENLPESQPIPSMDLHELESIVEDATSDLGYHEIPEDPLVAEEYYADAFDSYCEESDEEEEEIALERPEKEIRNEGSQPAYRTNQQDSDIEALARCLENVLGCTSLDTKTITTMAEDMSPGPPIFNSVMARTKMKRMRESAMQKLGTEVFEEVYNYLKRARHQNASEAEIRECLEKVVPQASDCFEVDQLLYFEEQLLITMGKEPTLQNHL
As to conditions: at 1 µM.

Assay [4] has as its target T2, Serine/threonine-protein kinase Nek11 (Homo sapiens). To be noted: at 10 µM.
In assay [5] the target is T3, Serine/threonine-protein kinase Nek2 (Homo sapiens) (UniProt P51955).
T3 sequence (whole entry): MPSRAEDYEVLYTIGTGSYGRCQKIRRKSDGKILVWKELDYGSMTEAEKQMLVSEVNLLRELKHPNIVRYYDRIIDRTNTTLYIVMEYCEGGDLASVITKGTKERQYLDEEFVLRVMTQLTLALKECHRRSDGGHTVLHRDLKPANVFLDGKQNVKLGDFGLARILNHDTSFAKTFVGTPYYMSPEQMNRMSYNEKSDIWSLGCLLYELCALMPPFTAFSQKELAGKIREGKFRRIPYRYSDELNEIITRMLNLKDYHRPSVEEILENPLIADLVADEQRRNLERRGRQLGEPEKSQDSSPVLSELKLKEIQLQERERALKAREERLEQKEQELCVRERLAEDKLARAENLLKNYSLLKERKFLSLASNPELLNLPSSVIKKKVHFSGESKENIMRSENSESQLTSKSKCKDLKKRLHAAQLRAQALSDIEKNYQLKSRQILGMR
As to conditions: at 1 µM.

The target in assay [6] is T3, Serine/threonine-protein kinase Nek2 (Homo sapiens). As to conditions: at 10 µM.
Assay [7] concerns the target T4, Serine/threonine-protein kinase Nek3 (Homo sapiens) (UniProt P51956).
T4 sequence (whole entry): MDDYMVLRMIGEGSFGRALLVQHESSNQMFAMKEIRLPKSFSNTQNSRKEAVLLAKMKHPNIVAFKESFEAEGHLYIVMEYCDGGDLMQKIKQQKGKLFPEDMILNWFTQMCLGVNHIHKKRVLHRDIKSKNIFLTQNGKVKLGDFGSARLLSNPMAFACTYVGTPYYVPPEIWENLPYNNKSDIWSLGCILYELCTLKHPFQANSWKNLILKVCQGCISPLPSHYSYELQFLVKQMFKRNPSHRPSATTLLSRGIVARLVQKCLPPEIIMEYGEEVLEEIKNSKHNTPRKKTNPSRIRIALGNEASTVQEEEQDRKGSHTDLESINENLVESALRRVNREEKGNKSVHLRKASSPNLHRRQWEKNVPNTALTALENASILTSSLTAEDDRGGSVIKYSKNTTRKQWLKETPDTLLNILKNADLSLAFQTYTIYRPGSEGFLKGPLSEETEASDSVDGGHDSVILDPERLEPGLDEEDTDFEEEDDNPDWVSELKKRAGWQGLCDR
As to conditions: at 1 µM.

The target in assay [8] is T4, Serine/threonine-protein kinase Nek3 (Homo sapiens). To be noted: at 10 µM.
The target in assay [9] is Serine/threonine-protein kinase tousled-like 2 (Homo sapiens) (UniProt Q86UE8). As to conditions: at 10 µM.
Assay [10] deals with T5, Testis-specific serine/threonine-protein kinase 1 (Homo sapiens) (UniProt Q9BXA7).
T5 sequence (whole entry): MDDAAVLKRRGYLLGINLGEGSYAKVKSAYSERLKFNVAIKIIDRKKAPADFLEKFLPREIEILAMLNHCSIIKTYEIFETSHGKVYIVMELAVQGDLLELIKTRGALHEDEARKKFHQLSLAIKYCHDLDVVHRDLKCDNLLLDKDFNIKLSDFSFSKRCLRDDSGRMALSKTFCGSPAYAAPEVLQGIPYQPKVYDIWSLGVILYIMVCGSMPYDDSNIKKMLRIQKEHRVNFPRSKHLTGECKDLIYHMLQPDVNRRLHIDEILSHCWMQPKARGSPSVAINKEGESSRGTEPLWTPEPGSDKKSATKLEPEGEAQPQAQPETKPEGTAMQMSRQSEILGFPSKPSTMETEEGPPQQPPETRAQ
To be noted: at 1 µM.

In assay [11] the target is T5, Testis-specific serine/threonine-protein kinase 1 (Homo sapiens). To be noted: at 10 µM.
The target in assay [12] is T6, Testis-specific serine/threonine-protein kinase 2 (Homo sapiens) (UniProt Q96PF2).
T6 sequence (whole entry): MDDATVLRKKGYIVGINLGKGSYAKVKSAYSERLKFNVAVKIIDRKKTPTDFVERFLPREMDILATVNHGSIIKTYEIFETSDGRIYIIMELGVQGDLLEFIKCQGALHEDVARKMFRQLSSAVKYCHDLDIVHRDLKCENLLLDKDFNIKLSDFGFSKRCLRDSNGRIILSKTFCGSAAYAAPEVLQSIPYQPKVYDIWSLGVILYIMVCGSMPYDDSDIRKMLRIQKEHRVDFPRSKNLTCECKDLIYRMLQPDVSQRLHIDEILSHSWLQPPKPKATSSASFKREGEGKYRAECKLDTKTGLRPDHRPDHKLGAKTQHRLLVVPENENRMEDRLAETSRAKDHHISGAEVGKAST
As to conditions: at 10 µM.

Assay [13] deals with T7, Tyrosine-protein kinase Tec (Homo sapiens) (UniProt P42680).
T7 sequence (whole entry): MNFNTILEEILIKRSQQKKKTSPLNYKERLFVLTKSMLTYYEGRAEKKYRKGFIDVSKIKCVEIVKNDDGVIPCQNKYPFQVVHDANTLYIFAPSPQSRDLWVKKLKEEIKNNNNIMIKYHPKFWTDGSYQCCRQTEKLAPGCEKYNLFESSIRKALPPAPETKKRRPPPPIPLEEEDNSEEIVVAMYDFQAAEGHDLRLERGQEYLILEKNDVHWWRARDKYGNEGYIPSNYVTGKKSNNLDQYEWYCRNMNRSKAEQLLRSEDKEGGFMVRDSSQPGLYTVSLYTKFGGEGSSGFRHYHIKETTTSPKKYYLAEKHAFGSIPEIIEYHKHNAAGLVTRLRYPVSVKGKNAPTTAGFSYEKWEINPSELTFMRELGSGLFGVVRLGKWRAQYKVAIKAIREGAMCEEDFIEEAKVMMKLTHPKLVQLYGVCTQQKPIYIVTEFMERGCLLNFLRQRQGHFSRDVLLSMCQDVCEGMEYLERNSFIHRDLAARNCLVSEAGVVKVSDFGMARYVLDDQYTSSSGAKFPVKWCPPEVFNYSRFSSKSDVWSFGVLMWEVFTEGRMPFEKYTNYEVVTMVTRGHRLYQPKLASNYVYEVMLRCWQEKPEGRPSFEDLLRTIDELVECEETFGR
To be noted: at 1 µM.

The target of assay [14] is T7, Tyrosine-protein kinase Tec (Homo sapiens). As to conditions: at 10 µM.
The target in assay [15] is Angiopoietin-1 receptor (Homo sapiens) (UniProt Q02763). To be noted: at 1 µM.
For assay [16] the target is unchanged. As to conditions: at 10 µM.
The target in assay [17] is High affinity nerve growth factor receptor (Homo sapiens) (UniProt P04629). To be noted: at 1 µM.
For assay [18] the target is unchanged. To be noted: at 10 µM.
Assay [19] concerns the target BDNF/NT-3 growth factors receptor (Homo sapiens) (UniProt Q16620). As to conditions: at 1 µM.
Assay [20] addresses Serine/threonine-protein kinase tousled-like 2 (Homo sapiens) (UniProt Q86UE8). As to conditions: at 1 µM.

Sequence of BDNF/NT-3 growth factors receptor (Homo sapiens) (Q16620 32-822 limits assumed): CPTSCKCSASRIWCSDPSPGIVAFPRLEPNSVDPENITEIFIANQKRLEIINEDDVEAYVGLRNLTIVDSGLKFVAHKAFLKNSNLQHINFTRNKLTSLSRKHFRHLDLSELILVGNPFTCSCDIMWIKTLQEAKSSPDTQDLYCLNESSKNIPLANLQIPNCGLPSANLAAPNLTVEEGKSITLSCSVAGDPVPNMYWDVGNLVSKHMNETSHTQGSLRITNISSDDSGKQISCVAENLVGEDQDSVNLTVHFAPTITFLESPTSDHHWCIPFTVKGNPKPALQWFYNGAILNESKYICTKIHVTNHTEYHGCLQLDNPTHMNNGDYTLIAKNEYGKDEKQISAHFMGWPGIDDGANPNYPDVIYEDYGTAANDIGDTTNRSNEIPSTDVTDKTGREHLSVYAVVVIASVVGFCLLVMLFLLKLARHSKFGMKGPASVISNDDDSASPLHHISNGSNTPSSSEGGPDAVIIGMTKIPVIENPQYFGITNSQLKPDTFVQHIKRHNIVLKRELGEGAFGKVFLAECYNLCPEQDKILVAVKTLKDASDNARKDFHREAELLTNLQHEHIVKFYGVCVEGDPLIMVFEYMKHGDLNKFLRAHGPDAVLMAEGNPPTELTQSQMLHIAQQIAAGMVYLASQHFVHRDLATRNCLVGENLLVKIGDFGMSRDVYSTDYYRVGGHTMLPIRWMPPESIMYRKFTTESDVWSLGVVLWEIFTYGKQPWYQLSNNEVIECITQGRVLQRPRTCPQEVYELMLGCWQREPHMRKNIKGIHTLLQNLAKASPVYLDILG
Sequence of Angiopoietin-1 receptor (Homo sapiens) (Q02763 whole entry): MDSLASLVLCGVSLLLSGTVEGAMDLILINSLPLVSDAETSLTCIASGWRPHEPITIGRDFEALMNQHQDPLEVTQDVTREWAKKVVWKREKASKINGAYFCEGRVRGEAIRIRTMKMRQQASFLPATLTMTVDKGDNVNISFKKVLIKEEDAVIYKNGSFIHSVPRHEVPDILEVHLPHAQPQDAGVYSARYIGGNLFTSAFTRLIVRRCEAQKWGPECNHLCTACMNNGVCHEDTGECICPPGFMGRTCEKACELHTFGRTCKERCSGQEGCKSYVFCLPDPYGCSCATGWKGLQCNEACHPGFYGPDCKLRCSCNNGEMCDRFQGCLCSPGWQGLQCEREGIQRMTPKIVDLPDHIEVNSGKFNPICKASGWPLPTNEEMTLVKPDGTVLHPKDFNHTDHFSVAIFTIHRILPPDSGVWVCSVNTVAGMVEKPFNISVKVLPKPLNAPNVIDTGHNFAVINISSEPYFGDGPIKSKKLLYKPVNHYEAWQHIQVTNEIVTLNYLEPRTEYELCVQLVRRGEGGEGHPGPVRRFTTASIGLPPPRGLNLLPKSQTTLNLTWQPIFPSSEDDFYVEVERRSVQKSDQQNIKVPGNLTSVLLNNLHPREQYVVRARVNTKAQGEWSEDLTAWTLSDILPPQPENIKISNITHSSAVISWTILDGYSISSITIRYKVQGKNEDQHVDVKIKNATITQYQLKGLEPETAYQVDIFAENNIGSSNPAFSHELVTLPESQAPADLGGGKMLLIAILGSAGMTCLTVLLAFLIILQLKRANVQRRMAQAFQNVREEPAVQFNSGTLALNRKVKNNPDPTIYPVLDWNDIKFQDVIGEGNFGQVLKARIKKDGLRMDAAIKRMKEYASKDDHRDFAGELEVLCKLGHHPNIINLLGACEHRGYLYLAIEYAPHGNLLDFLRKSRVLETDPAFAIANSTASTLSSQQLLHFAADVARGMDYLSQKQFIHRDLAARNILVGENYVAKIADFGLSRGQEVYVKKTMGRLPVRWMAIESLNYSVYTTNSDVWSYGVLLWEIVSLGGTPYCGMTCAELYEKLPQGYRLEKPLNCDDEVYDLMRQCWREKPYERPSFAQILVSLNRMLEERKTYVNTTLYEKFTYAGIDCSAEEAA
Sequence of Serine/threonine-protein kinase tousled-like 2 (Homo sapiens) (Q86UE8 whole entry, looked up): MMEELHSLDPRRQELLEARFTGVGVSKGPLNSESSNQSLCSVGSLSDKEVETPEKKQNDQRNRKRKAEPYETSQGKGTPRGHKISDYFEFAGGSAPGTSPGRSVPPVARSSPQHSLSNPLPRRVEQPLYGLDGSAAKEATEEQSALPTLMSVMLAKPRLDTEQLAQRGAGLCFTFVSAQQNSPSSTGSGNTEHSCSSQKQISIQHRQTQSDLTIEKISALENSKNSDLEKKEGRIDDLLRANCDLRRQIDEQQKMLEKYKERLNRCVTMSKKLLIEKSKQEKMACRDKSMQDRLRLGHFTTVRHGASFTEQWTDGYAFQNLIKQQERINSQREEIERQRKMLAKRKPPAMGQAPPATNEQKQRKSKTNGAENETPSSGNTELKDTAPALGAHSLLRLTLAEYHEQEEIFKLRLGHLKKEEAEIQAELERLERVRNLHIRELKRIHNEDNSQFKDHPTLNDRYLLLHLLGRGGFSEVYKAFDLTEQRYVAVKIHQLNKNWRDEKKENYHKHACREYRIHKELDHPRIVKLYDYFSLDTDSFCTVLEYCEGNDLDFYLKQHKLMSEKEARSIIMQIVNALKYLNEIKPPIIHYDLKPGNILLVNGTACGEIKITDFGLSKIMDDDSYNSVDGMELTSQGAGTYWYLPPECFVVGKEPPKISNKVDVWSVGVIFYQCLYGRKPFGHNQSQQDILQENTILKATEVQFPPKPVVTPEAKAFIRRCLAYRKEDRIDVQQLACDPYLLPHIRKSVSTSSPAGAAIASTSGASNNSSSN
Sequence of High affinity nerve growth factor receptor (Homo sapiens) (P04629 33-796 limits assumed): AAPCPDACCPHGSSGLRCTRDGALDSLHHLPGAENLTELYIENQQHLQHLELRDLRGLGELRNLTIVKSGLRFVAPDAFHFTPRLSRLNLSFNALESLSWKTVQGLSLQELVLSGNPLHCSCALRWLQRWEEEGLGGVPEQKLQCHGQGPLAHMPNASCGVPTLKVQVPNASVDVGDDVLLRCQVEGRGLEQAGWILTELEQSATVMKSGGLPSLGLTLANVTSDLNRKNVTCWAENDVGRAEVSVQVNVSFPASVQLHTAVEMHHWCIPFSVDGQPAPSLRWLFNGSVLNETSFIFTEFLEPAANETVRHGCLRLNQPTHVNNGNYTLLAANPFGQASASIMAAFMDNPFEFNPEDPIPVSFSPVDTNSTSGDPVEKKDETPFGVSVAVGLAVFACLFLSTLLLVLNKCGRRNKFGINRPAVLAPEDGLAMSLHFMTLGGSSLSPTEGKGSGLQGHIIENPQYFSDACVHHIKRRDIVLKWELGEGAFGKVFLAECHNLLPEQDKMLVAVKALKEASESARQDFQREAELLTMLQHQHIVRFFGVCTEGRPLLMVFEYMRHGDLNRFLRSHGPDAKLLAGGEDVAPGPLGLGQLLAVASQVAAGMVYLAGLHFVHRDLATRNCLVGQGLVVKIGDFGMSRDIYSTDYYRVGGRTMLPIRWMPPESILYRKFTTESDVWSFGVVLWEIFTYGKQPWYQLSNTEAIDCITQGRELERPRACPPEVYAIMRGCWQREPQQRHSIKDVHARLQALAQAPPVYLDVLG

Broadly, the residual activity is the signal under treatment as a percentage of the control signal. Consider `CO[C@@H]1[C@H](N(C)C(=O)c2ccccc2)C[C@H]2O[C@]1(C)n1c3ccccc3c3c4c(c5c6ccccc6n2c5c31)C(=O)NC4`, for which the residual activity in assay [1] was determined as 32%; in assay [2], 13%; in assay [3] it was 47%; in assay [4], 49%; in assay [5] it was 82%; in assay [6], 86%. Moreover, the residual activity in assay [7] was 102%; in assay [8] it was 37%; in assay [9], 72%; in assay [10] it was 15%; in assay [11] it was 6%; in [12], 30%. For the same molecule, the residual activity in assay [13] is 85%; in assay [14], 40%; in assay [15], 133%; in assay [16], 73%; in [17], 0%; in assay [18] it was -1%. Besides, the residual activity in assay [19] was 23%.
Regarding `O=C1Nc2ccc(Br)cc2/C1=C\c1cc2c([nH]1)CCCC2`, the residual activity amounted to 61% in assay [1]; 50% in [2]; 101% in assay [6]; 102% in assay [7]; 97% in assay [8]; 107% in assay [20]. Further, the residual activity in [13] was 105%; in assay [15] it was 110%; in assay [17] it was 19%; in assay [18], 20%; in [19], 48%.
As for `c1ccc(-c2n[nH]cc2-c2ccnc3ccccc23)nc1`, the residual activity in assay [1] stood at 105%; in assay [2], 79%; in [3], 98%; in assay [4], 96%; in [5] it was 82%; in assay [6] it was 101%. Also, the residual activity is 96% in assay [20]; 99% in [9]; 91% in assay [10]; 92% in assay [11]; 93% in assay [12]; 88% in assay [13]. The residual activity in [14] amounted to 91%; in assay [15], 91%; in assay [16], 90%; in [17], 72%; in assay [18], 76%.
Take `Cc1cc2ncc(-c3ccccc3)nc2cc1C`: the residual activity in assay [1] amounted to 101%; in assay [2], 75%; in assay [3], 97%; in [4], 93%; in assay [5], 92%; in assay [6], 105%. In addition, the residual activity in [8] was found to be 93%; in assay [20], 103%; in assay [9] it was 99%; in assay [10] it was 101%; in assay [11], 97%; in [12] it was 91%. Moreover, the residual activity in assay [13] came to 90%; in assay [14], 71%; in assay [15] it was 98%; in assay [16], 89%; in assay [17], 106%; in assay [18] it was 81%. Besides, in assay [19], the residual activity turned out to be 94%.
